PubChem BioAssay AID1159580 (chemical genetic matrix, 2015)
The campaign covered roughly 5,500 compounds. About 2,000 (36%) were called active. Not shown: some 18% with an inconclusive outcome. Cut-off read from the data, not from the text of the source: active = normalized growth mostly below about 0.91 (no sharp cut-off); inconclusive = no clear call, values can overlap the other calls; inactive = mostly above about 0.92. The list shows a part of the results.

Experiment: chemical genetic growth profiling, strain panel (AID 1159580);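 note: tested at 20 µM; growth read once vehicle control cultures reached saturation at 30 °C; 1 = growth at the plate median or of vehicle wells; lower values mean less growth of the strain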
Settings: S. cerevisiae deletion strains, growth OD

Measured: normalized growth

O=C(O)CCCCCCCC(O)C(O)CCCCCCO (stereo not given)
inactive: locus YHR030C, strain SLT2, active compounds read low 1.02 | locus YHR079C, strain IRE1, active compounds read low 1.01 | locus YJL095W, strain BCK1, active compounds read low 1 | locus YJR066W, strain TOR1, active compounds read low 0.935 | locus YLR113W, strain HOG1, active compounds read low 0.987 | locus YNL183C, strain NPR1, active compounds read low 0.954 | locus YOR231W, strain MKK1, active compounds read low 0.991 | locus YPL256C, strain CLN2, active compounds read low 1.01

Cn1cnc2c(NCc3ccccc3)nc(NCCO)nc21
inactive: locus YAL013W, strain DEP1, active compounds read low 0.989 | locus YAL040C, strain CLN3, active compounds read low 1.08 | locus YCL061C, strain MRC1 (second series), active compounds read low 0.99 | locus YDR150W, strain NUM1, active compounds read low 0.998 | locus YDR363W, strain ESC2, active compounds read low 1.01 | locus YER002W, strain NOP16, active compounds read low 1.05 | locus YGR078C, strain PAC10, active compounds read low 0.988 | locus YGR229C, strain SMI1, active compounds read low 0.991 | locus YJR075W, strain HOC1, active compounds read low 0.981 | locus YMR263W, strain SAP30, active compounds read low 0.984 | locus YMR307W, strain GAS1, active compounds read low 1 | locus YNL175C, strain NOP13, active compounds read low 1 | locus YNL197C, strain WHI3, active compounds read low 0.982 | locus YNL224C, strain SQS1, active compounds read low 1 | locus YNL322C, strain KRE1, active compounds read low 0.992 | locus YOR083W, strain WHI5 (second series), active compounds read low 0.988 | locus YPL055C, strain LGE1, active compounds read low 1
